These results are taken from PubChem BioAssay.

A short description of test [1]: resazurin metabolic signal in HepG2 cells – cell-based, resazurin fluorescence, 24 h, PK04 Diversity Set, profiling panel (AID 1172). Also: test concentration not given here. The note with it: HepG2 viability, higher = more signal.
Test [2] in a line: budding yeast growth changes without added modifier – OD600, strain BY4716, 24 h, basal condition, primary screen (AID 1173). Conditions: S. cerevisiae BY4716 growth, OD600, 24 h; higher = more signal, called active from +8 up or from −8 down.
A short description of test [3]: viability profiling in MM1S myeloma cells – cell-based, resazurin fluorescence, basal, 24 h, PK04 Diversity Set, profiling panel (AID 1174).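 Also: MM1S multiple myeloma cell line; test concentration not given here.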 The note with it: higher = more signal, called active from +8 up or from −8 down. For orientation: Alamar Blue is a resazurin reagent that responds to reducing activity.
For test [4], the target named is Dihydroorotate dehydrogenase (quinone), mitochondrial (Plasmodium falciparum (isolate 3D7)) (UniProt Q08210). As to the kind of experiment: inhibition of P. falciparum DHODH – biochemical, C-terminal His tag, absorbance 600 nm, primary screen (AID 1175).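 Also: recombinant parasite enzyme with a five histidine tag at its C terminus; test concentration not given here.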 Conditions: PfDHODH enzyme, DCIP absorbance 600 nm; higher = more signal, called active from +8 up or from −8 down.
Sequence of Dihydroorotate dehydrogenase (quinone), mitochondrial (Plasmodium falciparum (isolate 3D7)) (Q08210 whole entry, looked up): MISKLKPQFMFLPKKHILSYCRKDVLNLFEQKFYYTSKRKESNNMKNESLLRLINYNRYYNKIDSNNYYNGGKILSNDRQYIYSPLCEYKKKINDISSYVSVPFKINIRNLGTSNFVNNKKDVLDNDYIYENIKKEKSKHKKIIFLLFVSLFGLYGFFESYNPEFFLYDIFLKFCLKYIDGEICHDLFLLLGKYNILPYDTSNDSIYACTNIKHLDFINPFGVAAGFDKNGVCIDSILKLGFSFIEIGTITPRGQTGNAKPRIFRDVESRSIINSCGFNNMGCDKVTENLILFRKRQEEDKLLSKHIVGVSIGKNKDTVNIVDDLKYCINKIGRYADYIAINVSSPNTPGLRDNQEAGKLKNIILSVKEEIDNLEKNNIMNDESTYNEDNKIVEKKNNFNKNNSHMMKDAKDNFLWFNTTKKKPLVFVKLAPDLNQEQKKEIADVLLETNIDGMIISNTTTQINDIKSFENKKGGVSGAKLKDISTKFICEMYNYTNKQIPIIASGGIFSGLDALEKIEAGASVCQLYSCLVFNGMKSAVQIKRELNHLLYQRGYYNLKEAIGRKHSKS

Test [5] in a line: inhibition of PAO1 biofilm formation – strain PAO1, LB-PBS medium, absorbance 600 nm, primary screen (AID 1176). Also: test concentration not given here. Conditions: P. aeruginosa PAO1 growth/biofilm, A600, 12 h; higher = more signal.
A short description of test [6]: growth modulation of vineyard yeast isolate – strain RM11-1a, OD600, basal, 24 h, primary screen (AID 1177).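 Also: cultures grown under basal conditions with no added stressor; test concentration not given here.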 The note with it: S. cerevisiae RM11-1a growth, OD600, 24 h; higher = more signal, called active from +8 up or from −8 down.
Test [7] in a line: growth of efflux-deficient E. coli DRC39 – strain DRC39, OD650, 24 h, E. coli filamentation inducers, primary screen (AID 1178).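 Also: growth measured as culture turbidity by optical density at 650 nm; test concentration not given here.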 The note with it: E. coli DRC39 acrAB, higher = more signal, called active from +8 up or from −8 down.
Test [8] is described as follows: growth of efflux-deficient E. coli DRC39 – strain DRC39, OD650, 48 h, E. coli filamentation inducers, primary screen (AID 1179).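 Also: screen aims at cell division blockers that make cells filament.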 The note with it: E. coli DRC39 delta-acrAB growth, higher = more signal, called active from +8 up or from −8 down.
The nature of test [9]: viability profiling in RPMI8226 myeloma cells – cell-based, resazurin fluorescence, basal, 24 h, PK04 Diversity Set, profiling panel (AID 1180).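 Also: RPMI8826 multiple myeloma cell line at 5000 cells per well; test concentration not given here.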 The note with it: higher = more signal.
For test [10], the target named is E3 ubiquitin-protein ligase XIAP (Homo sapiens) (UniProt P98170). Kind of test: small molecules binding XIAP protein – biophysical, small-molecule microarray, fluorescence 635 nm, primary screen (AID 1181).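 Also: score merges 667 nm emission and signal to noise over triplicate slides.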 The note with it: higher = more signal.
Sequence of E3 ubiquitin-protein ligase XIAP (Homo sapiens) (P98170 whole entry, looked up): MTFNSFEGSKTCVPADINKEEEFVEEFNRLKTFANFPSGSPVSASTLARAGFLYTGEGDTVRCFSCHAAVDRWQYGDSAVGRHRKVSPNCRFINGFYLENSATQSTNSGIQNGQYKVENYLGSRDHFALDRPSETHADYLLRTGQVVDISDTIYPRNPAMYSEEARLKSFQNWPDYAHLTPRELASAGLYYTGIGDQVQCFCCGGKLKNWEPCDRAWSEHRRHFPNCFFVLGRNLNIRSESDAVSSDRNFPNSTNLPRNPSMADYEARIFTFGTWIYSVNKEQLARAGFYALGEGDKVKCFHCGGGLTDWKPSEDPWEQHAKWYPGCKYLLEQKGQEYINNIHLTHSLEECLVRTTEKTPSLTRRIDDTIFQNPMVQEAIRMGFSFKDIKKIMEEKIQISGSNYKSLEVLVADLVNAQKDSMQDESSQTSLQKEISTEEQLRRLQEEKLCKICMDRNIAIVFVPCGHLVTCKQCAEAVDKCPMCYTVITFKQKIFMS

Activity calls are given as the source filed them. Unless noted, no rule for the calls is given here.

Consider `CC(C)CNC(=O)[C@@]1(C)c2ccccc2C(=O)N(Cc2cc(F)cc(C(F)(F)F)c2)[C@H]1c1ccc(CO)cc1`, for which the z-score is -0.201 in test [1]; -0.3 (inactive) in [2]; 0.919 (inactive) in test [3]; 1.22 (inactive) in [5]; -0.167 (inactive) in test [6]; 0.167 (inactive) in [7]. Also, the z-score in test [8] was 0.137 (inactive); in test [9], 0.489. For the same compound, the results for the composite z-score in [4] and in test [10] were -0.0555 (inactive) and -0.208, respectively.

For `CC(=O)NCCCC[C@@H]1NC(=O)[C@@H]2C[C@H](C(=O)NCCCCCC[N+](C)(C)C)[C@H](c3ccc(O)cc3)N2C1=O`, the z-score in test [1] is -0.793; in [2], 0.857 (inactive); in test [3] it was -0.471 (inactive); in [5] it was -0.807 (inactive); in test [6], 0.0885 (inactive); in [7], -0.241 (inactive). The z-score in test [8] is -0.229 (inactive); in [9], -0.854. Also, the composite z-score is -1.24 (inactive) in test [4] and 0.123 in test [10].

With `CCOC(=O)C1=C[C@@H](C(C)(C)C)N(S(=O)(=O)c2ccc(C)cc2)[C@H]1c1ccccc1Cl`, the z-score in test [1] is -0.421; in test [2], 1.51 (inactive); in test [3] it was -0.763 (inactive); in [5], 0.188 (inactive); in [6], 1.73 (inactive); in [7], -0.544 (inactive). Further, the values for the z-score in test [8] and in [9] were -0.468 (inactive) and -1.74, respectively. The composite z-score in [4] is 0.0477 (inactive); in test [10], 0.227.

For the compound `C=CCC(OC(C)=O)[C@@H]1[C@@H](N(Cc2cccc3ccccc23)C(=O)c2ccc(-c3ccccc3)cc2)c2cc(OCCCO)ccc2N1C(=O)c1ccc2ccccc2n1` (stereo not given in full), the z-score in test [1] was -0.0049; in test [2] it was 0.493 (inactive); in test [3] it was 0.623 (inactive); in test [5], 0.35 (inactive); in test [6], -0.634 (inactive); in test [7], -0.267 (inactive). The z-score in test [8] was -0.174 (inactive); in test [9], 0.485. Moreover, the composite z-score in [4] is -0.318 (inactive); in [10], -0.0102.

With `NC(=O)NCC#Cc1ccc2c(c1)[C@]1(C(=O)N2)[C@H](C(=O)N2CCCCCCC2)[C@H]2C(=O)O[C@H](c3ccccc3)[C@H](c3ccccc3)N2[C@@H]1c1ccc(O)cc1`, the z-score in test [1] was 0.0542; in [2], 0.319 (inactive); in test [3], 0.678 (inactive); in test [5] it was 1.92 (inactive); in test [6] it was 0.0562 (inactive); in test [7] it was 0.271 (inactive). Also, the z-score is -0.194 (inactive) in test [8] and -0.018 in test [9]. For the same compound, the composite z-score in [4] was 0.246 (inactive); in test [10], 0.751.

With `COCCOC(=O)N1C(=O)[C@@]2(c3cc(C#CCNC(N)=O)ccc31)[C@H](C(=O)NC[C@H](O)c1ccccc1)[C@H]1C(=O)O[C@H](c3ccccc3)[C@H](c3ccccc3)N1[C@@H]2c1ccc(OCCO)cc1`, the z-score in test [1] is 0.774; in [2] it was 2 (inactive); in test [3], -0.118 (inactive); in test [5] it was 2.28 (inactive); in test [6], 2.87 (inactive); in test [7] it was -0.0238 (inactive). Besides, the z-score is -0.63 (inactive) in test [8] and 0.381 in test [9]. Also, the composite z-score in test [4] is 1.14 (inactive); in test [10], 0.135.

For `CC(C)(C)N1CC=CC23O[C@@H]4/C=C\CCCOC(=O)C4[C@H]2C(=O)N(CCCCCCO)[C@@H]3C1=O` (stereo not given in full), the z-score is 0.232 in test [1]; -0.584 (inactive) in test [2]; 0.702 (inactive) in test [3]; 1.2 (inactive) in test [5]; -1.13 (inactive) in test [6]; -0.11 (inactive) in test [7]. The z-score in [8] was 0.602 (inactive); in test [9], 1.06. The composite z-score in test [4] is -1.58 (inactive); in test [10] it was -0.0795.

For the compound `CC(c1ccccc1)C(O)C1C=CC2C(=O)N(c3ccccc3)C(=O)C2N1Nc1ccc(C#N)cc1` (stereo not given), the z-score in [1] is 0.142; in [2], -0.0091 (inactive); in test [3], -1.24 (inactive); in test [5] it was 0.695 (inactive); in [6], -0.977 (inactive); in [7], 1.07 (inactive). Also, the z-score was 1.83 (inactive) in test [8] and -0.008 in test [9]. For the same compound, the composite z-score in test [4] is -0.0432 (inactive); in test [10] it was 0.332.

With `CO[C@H]1O[C@H](CO)[C@@H](OC(=O)Nc2ccc3c(c2)OCO3)[C@@H]2OC(=O)[C@@H](Cc3ccccc3)C/C=C/C[C@H](Cc3ccccc3)C(=O)O[C@@H]12`, the z-score in test [1] was -1.37; in test [2], 0.904 (inactive); in test [3] it was -2.59 (inactive); in [5], 0.509 (inactive); in test [6] it was 2.14 (inactive); in test [7], 0.307 (inactive). Moreover, the z-score in test [8] is 0.312 (inactive); in test [9], -1.38. Besides, the results for the composite z-score in test [4] and in [10] were -0.675 (inactive) and 0.785, respectively.

In the case of `CN(C)C(=O)[C@]1(Cc2ccccc2)N=C(c2ccc(OCCCO)cc2)O[C@@H]1c1ccccc1`, the z-score in test [1] was 0.0784; in test [2], -1.32 (inactive); in test [3] it was 0.324 (inactive); in test [5] it was -0.304 (inactive); in test [6], 0.597 (inactive); in [7], -0.809 (inactive). Moreover, the z-score was -0.591 (inactive) in [8] and -0.247 in test [9]. In addition, the composite z-score in test [4] was 0.179 (inactive); in test [10] it was 0.125.

On to `C=CCC(OC(C)=O)[C@@H]1[C@@H](N(Cc2ccc(-c3ccccc3)cc2)C(=O)c2ccc(C)cc2)c2cc(OCCCO)ccc2N1C(=O)c1ccc2ccccc2c1` (stereo not given in full), for which the z-score in [1] was -0.643; in [2], -0.766 (inactive); in [3], 1.12 (inactive); in [5], -0.0877 (inactive); in test [6], -1.99 (inactive); in test [7] it was 0.406 (inactive). Also, the z-score in [8] is 0.67 (inactive); in test [9] it was 1.36. Also, the composite z-score in [4] is -1.55 (inactive); in test [10], -0.0357.

`COc1ccc(NN2C(C(O)c3cc(C(F)(F)F)cc(C(F)(F)F)c3)C=CC3C(=O)N(C4CCCCC4)C(=O)C32)cc1` (stereo not given): the z-score in test [1] is 0.392; in test [2], 0.275 (inactive); in test [3], 0.0147 (inactive); in test [5], 1.21 (inactive); in [6], -0.0874 (inactive); in test [7] it was -0.587 (inactive). Further, the z-score was 0.372 (inactive) in [8] and 0.283 in test [9]. In addition, the composite z-score in test [4] was -0.0132 (inactive); in test [10], -0.0669.
